Assay outcomes from PubChem.
p47phox inh: blocks human p47phox regulatory protein of NADPH oxidases | P14598 | p47phox/p22phox peptide binding, fluorescence polarization, 2 h | inhibition, % at 24.7 µM | actives 0.53% (n = 220,000) | AID 1274;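 also: 0% = p47phox with labelled peptide and 100% = labelled peptide alone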
Target sequence (P14598 whole entry, looked up): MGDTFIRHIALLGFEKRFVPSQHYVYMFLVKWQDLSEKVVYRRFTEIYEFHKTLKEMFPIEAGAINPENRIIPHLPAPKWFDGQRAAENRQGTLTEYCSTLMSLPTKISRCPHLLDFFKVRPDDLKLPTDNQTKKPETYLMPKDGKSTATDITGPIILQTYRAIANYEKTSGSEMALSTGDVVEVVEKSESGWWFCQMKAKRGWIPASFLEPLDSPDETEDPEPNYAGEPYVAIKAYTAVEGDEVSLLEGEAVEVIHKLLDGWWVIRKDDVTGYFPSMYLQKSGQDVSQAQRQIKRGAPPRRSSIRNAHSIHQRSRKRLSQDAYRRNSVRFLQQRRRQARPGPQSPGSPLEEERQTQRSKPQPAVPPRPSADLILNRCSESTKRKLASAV
Mcl1-Bid inh: Mcl-1/Bid interaction inhibition. AID 1021. TR-FRET Mcl-1/Bid-Dy647 peptide binding, 1536-well. Q07820. inhibition, % at 21.7 µM. actives 0.97% (n = 220,000);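 active = compounds that cut the binding signal by more than half at the single screening dose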;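 also: His-tagged Mcl-1 with europium anti-His antibody binding Bid BH3 peptide; 0% = Mcl-1 plus peptide wells and 100% = peptide-only wells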
Bim-Mcl-1: disrupts Bim peptide binding to human Mcl-1; inhibition, % at 10 µM; Bead-based flow cytometry, Bim peptide-Mcl-1 binding; actives 0.1% (n = 190,000); AID 1009; Q07820; in the data active = inhibition above about 40%;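 also: 0% = no compound tracer wells and 100% = peptide blocker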
eIF4E-4G inh: inhibitors of eIF4E and eIF4G interaction in translation initiation; AID 782; TR-FRET eIF4E-eIF4GI(517-606) binding, 2 h; actives 0.37% (n = 220,000); P63073+Q04637; inhibition, % at 21.7 µM;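 also: 0% = full FRET control wells and 100% = background wells lacking eIF4GI fragment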
Mcl1-Noxa inh: Mcl-1/Noxa interaction inhibition. Q07820. TR-FRET Mcl-1/Noxa peptide binding, 2 h. inhibition, % at 21.7 µM. actives 1.5% (n = 220,000);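 active = compounds that cut the protein-peptide binding signal by more than 50% relative to plate controls in a single-dose test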;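 also: His-tagged Mcl-1 with rhodamine Noxa BH3 peptide and terbium anti-His antibody; 0% = Mcl-1 plus Noxa peptide wells and 100% = peptide-only wells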
14-3-3 Bad PPI: disrupts binding of bovine 14-3-3 zeta to phospho-Bad peptide | inhibition, % at 21.7 µM | actives 0.71% (n = 220,000) | TR-FRET 14-3-3zeta/Dy647-pBad peptide displacement, 1 h | P63103;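 active = inhibition above about 70%, limit read from the data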;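 also: 0% = full 14-3-3 plus peptide FRET controls and 100% = background without 14-3-3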
Target sequence (P63103 whole entry, looked up): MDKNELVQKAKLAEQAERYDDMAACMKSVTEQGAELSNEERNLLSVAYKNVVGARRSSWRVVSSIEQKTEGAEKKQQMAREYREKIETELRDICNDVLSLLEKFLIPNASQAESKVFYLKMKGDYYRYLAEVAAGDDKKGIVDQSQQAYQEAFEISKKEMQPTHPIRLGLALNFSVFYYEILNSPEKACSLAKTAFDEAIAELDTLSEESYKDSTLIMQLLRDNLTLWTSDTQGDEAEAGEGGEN
Starred values were filed as active, the others as inactive; [ ] = remark or other dose. This is a sample that favours compounds with a hit; in the whole collection about 3.3% have one here.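 The calls were made as follows, unless noted: active = inhibition above about 30% (limit read from the data); inactive = the rest.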

Cc1nc2ccccc2n1CC(=O)NC1CCCC1 was read as p47phox inh -5, Mcl1-Bid inh -8, Bim-Mcl-1 -2, eIF4E-4G inh 1, Mcl1-Noxa inh 16 and 14-3-3 Bad PPI 71*.
For COc1cc(/C=N/NC(=O)C(=O)NCc2ccco2)cc(Cl)c1O the results were p47phox inh 1, Mcl1-Bid inh -14, eIF4E-4G inh 8, Mcl1-Noxa inh 62* and 14-3-3 Bad PPI 60.
For CS(=O)(=O)N1CCC(C(=O)NCc2ccc3c(c2)OCO3)CC1 the results were p47phox inh 6, Mcl1-Bid inh -10, Bim-Mcl-1 -1, eIF4E-4G inh 1, Mcl1-Noxa inh -5 and 14-3-3 Bad PPI -14.
Cc1nn(C)c(C(=O)Nc2ccn(Cc3c(F)c(F)cc(F)c3F)n2)c1[N+](=O)[O-] was read as p47phox inh 150*, Mcl1-Bid inh -23, Bim-Mcl-1 1, eIF4E-4G inh 4, Mcl1-Noxa inh 16 and 14-3-3 Bad PPI 7.
Screening COc1ccc2nc(NC(=O)CSc3nnc(N)s3)sc2c1 returned p47phox inh -39, Mcl1-Bid inh 14, Bim-Mcl-1 1, eIF4E-4G inh 9, Mcl1-Noxa inh 54* and 14-3-3 Bad PPI 55.
`CN1C=C/C(=C\c2cc[n+](C)c3ccccc23)c2ccccc21` gave p47phox inh -3, Mcl1-Bid inh 1, Bim-Mcl-1 2, eIF4E-4G inh 26, Mcl1-Noxa inh 85* and 14-3-3 Bad PPI 26.
`COc1cc(/C=N/N=C(N)N)ccc1OCc1ccc(Cl)cc1` gave p47phox inh 4, Mcl1-Bid inh -13, Bim-Mcl-1 3, eIF4E-4G inh -4, Mcl1-Noxa inh 26 and 14-3-3 Bad PPI -3.
COc1ccc(OCCNC(=O)c2ccccc2OCC(=O)Nc2ccc(NC(C)=O)cc2)cc1 was read as p47phox inh -8, Mcl1-Bid inh -25, Bim-Mcl-1 -1, eIF4E-4G inh 2, Mcl1-Noxa inh 16 and 14-3-3 Bad PPI 10.
For COc1cccc2cc(C(=O)NCCc3c[nH]c4ccccc34)c(=O)oc12 the results were p47phox inh -10, Mcl1-Bid inh -7, Bim-Mcl-1 -1, eIF4E-4G inh 2, Mcl1-Noxa inh 18 and 14-3-3 Bad PPI -19.
Screening COCCn1nnnc1C(c1ccc(O)c(OC)c1)N1CCc2ccccc2C1 (centres undefined) returned p47phox inh 12, Mcl1-Bid inh -10, Bim-Mcl-1 -1, eIF4E-4G inh 12, Mcl1-Noxa inh 77* and 14-3-3 Bad PPI 45.
For Cc1cc(NC(=O)CSc2nnc(C3COc4ccccc4O3)n2N)no1 (centres undefined) the results were p47phox inh 44*, Mcl1-Bid inh -20, eIF4E-4G inh -5, Mcl1-Noxa inh -7 and 14-3-3 Bad PPI -5.
`Cc1ccc(C)c(S(=O)(=O)Nc2ccc(O)c(Sc3ncn[nH]3)c2)c1` gave p47phox inh -8, Mcl1-Bid inh -45, eIF4E-4G inh 7, Mcl1-Noxa inh 8 and 14-3-3 Bad PPI 5.
O=C(c1ccco1)N1C(=O)c2cccc3c(S(=O)(=O)N4CCCC4)ccc1c23 was read as p47phox inh 1, Mcl1-Bid inh 78*, Bim-Mcl-1 -10, eIF4E-4G inh -2, Mcl1-Noxa inh 61* and 14-3-3 Bad PPI 4.
`COc1ccc(OC)c2c1sc(=NC(=O)C1COc3ccccc3O1)n2C` (centres undefined) gave p47phox inh 2, Mcl1-Bid inh 2, eIF4E-4G inh -7, Mcl1-Noxa inh -53 and 14-3-3 Bad PPI 1.
Screening CCOC(=O)N1CCc2c(sc3nc4n(c(=O)c23)N=C(c2ccc(OC)cc2)CS4)C1 returned p47phox inh 38*, Mcl1-Bid inh 6, eIF4E-4G inh 18, Mcl1-Noxa inh 11 and 14-3-3 Bad PPI 27.
`C#CCOCCOCCOCCNc1nc(N2CCN(C(=O)[C@H](Cc3ccc(O)cc3)n3cc(CCO)nn3)CC2)nc(N2CCN(C(=O)[C@H](Cc3ccc(O)cc3)n3cc(CCO)nn3)CC2)n1` gave p47phox inh -8, Mcl1-Bid inh 20, Bim-Mcl-1 -2, eIF4E-4G inh -5, Mcl1-Noxa inh -30 and 14-3-3 Bad PPI 73*.
CCc1nnc(NS(=O)(=O)c2ccc(NC(=O)c3cc4ccccc4oc3=O)cc2)s1 was read as p47phox inh -5, Mcl1-Bid inh 8, Bim-Mcl-1 -7, eIF4E-4G inh -5, Mcl1-Noxa inh 64* and 14-3-3 Bad PPI -1.
Screening O=C(Nc1ccccc1)C1=C[C@@H](c2coc3ccccc3c2=O)C[C@@H](OCc2ccc(CO)cc2)O1 returned p47phox inh -37, Mcl1-Bid inh 6, Bim-Mcl-1 -4, eIF4E-4G inh 3, Mcl1-Noxa inh 0 and 14-3-3 Bad PPI 0.
Cn1cccc1-c1cc(C(=O)N2CCc3c([nH]c4ccccc34)C2c2ccccn2)[nH]n1 (centres undefined) was read as p47phox inh -19, Mcl1-Bid inh -19, Bim-Mcl-1 0, eIF4E-4G inh 73*, Mcl1-Noxa inh 16 and 14-3-3 Bad PPI -7.
For O=c1cc(-c2ccc(O)c(O)c2)oc2cc(O)cc(O)c12 the results were p47phox inh -13, Mcl1-Bid inh -65, eIF4E-4G inh 3, Mcl1-Noxa inh 66* and 14-3-3 Bad PPI 22.
Screening CC(C)CC(=O)Nc1nnc(CSCc2ccc(F)cc2)s1 returned p47phox inh -12, Mcl1-Bid inh -11, eIF4E-4G inh 2, Mcl1-Noxa inh 6 and 14-3-3 Bad PPI -9.
Screening CN(c1ccccc1)S(=O)(=O)c1cccc(Cl)c1Cl returned p47phox inh -16, Mcl1-Bid inh -11, eIF4E-4G inh -8, Mcl1-Noxa inh -20 and 14-3-3 Bad PPI -4.
For O=c1cc(-c2ccc(O)c(-c3c(O)cc(O)c4c(=O)cc(-c5ccc(O)cc5)oc34)c2)oc2cc(O)cc(O)c12 the results were p47phox inh -76, Mcl1-Bid inh 22, Bim-Mcl-1 0, eIF4E-4G inh 12, Mcl1-Noxa inh 112* and 14-3-3 Bad PPI 3.
Screening CCOc1cccc(C(=O)NC(=S)Nc2ccc(Cl)cc2C(=O)O)c1 returned p47phox inh -11, Mcl1-Bid inh -5, Bim-Mcl-1 -2, eIF4E-4G inh -2, Mcl1-Noxa inh 29 and 14-3-3 Bad PPI -9.
Screening Cc1ccc(-c2cc(-c3ccc(Cl)cc3)c(C#N)c(N)n2)o1 returned p47phox inh 1, Mcl1-Bid inh 23, Bim-Mcl-1 -1, eIF4E-4G inh 72*[fluorescence artefact?], Mcl1-Noxa inh 72* and 14-3-3 Bad PPI -7.
`O=C(O)C(Cc1c[nH]c2ccccc12)N1C(=O)C2C3c4ccccc4C(c4ccccc43)C2C1=O` (centres undefined) gave p47phox inh -12, Mcl1-Bid inh -22, Bim-Mcl-1 2, eIF4E-4G inh 1, Mcl1-Noxa inh 6 and 14-3-3 Bad PPI -8.
`CCc1ccc(OCC(=O)N/N=C(\C)c2ccc3c(c2)OCCO3)cc1` gave p47phox inh -15, Mcl1-Bid inh -15, Bim-Mcl-1 -1, eIF4E-4G inh -3, Mcl1-Noxa inh 1 and 14-3-3 Bad PPI -5.
